Sampled rows, rich in hits. Any-hit rate of the full collection: about 1.2%.
p53null 39C tox = selectivity test: cytotoxicity in p53 null cells, nonpermissive temperature | actives 0.97% (n = 55,000) | H1299 p53-null (neo) cells, 39C, ATPlite viability, 24 h | AID 904 | Potency, µM (doses to about 46.1 µM), actives largely listed as cytotoxic; further: nearly all actives have a fitted effect of over 50% in size
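Luminescent ATP signal reported cell survival after H1299 lines (neo, p53 null; or p53 A138V) received up to 46 uM compound and 24 hr incubation at 39C.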
p53null 32C kill = p53 null cell cytotoxicity, permissive temperature | H1299-neo p53 null cells, ATP luminescence, 24 h, 32C | actives 0.62% (n = 55,000) | AID 903 | Potency, µM (titrated, usually from 46.1 µM), usual class: cytotoxic; further: nearly all actives have a fitted effect of over 55% in size
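AC50 values derive from Hill modelling of qHTS concentration-response data (up to 46 uM) in H1299-neo cells. Cells were treated 24 h at 32C following overnight attachment at 37C; viability was read as cellular ATP.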
FH mod = Identification of activators of human fumarate hydratase by quantitative high-throughput screening. Fumarate hydratase, mitochondrial (Homo sapiens), P07954. FH coupled MDH/diaphorase resazurin fluorescence, 15 min. Potency, µM (titrated, usually from 79.9 µM), hits mostly inhibitors. actives 0.22% (n = 54,000); further: the screen sought activators but most active calls are inhibition curves; nearly all actives have a fitted effect of over 45% in size
Target sequence (P07954 whole entry, looked up): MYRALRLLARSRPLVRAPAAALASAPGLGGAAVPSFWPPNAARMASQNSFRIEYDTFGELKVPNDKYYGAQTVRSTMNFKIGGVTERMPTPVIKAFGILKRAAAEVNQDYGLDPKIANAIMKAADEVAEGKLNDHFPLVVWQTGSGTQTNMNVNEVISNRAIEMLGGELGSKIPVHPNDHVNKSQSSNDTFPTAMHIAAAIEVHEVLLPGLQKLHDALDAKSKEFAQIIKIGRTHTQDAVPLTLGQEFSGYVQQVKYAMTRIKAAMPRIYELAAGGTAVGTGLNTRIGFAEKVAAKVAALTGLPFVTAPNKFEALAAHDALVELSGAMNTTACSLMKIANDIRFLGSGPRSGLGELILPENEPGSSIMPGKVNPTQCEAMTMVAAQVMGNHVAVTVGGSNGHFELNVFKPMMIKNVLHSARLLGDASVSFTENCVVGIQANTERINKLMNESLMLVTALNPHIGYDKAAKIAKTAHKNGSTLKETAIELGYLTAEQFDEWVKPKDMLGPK
Each line names hits and unclear results; the compound was inactive in the other large screens. The call rests on the fitted dose curve; in most records, active means well fitted curve in the direction sought with a large enough effect; inconclusive means small, poorly fitted or top-dose-only effect, or another doubt; inactive means no such curve, though single readings can be large; an effect the other way counts as inactive or inconclusive.

CC(C)(O)C1CCC(C)(C2CCC3(C)C4CCC5C(C)(C(=O)OC6OC(CO)C(O)C(O)C6O)C(O)CC(O)C56CC46CCC23C)O1 (stereo unspecified)	none (no result: p53null 39C tox, p53null 32C kill)
COc1ccccc1N1CCN(C(=O)c2cn(CC(C)C)c(=O)c3c2c2ccccc2n3C)CC1	none
N#C[C@@H]1CCCN1C(=O)CNC12CC3CC(CC(O)(C3)C1)C2	none (no result: p53null 39C tox, p53null 32C kill)
CN1CCN(Cc2ccc(-c3cnc4[nH]cc(-c5ccc6[nH]ccc6c5)c4c3)cc2)CC1	none (no result: p53null 39C tox, p53null 32C kill)
CCCN(CCC)CCCNC(=O)c1cc2c(-c3ccc(Cl)cc3)nn(C)c2s1	p53null 39C tox 16µM
Cn1c2ccc(F)cc2c2c(C(=O)N3CCCC3)cn(-c3ccccc3)c(=O)c21	none (no result: p53null 39C tox, p53null 32C kill)
Cc1ccc(C(=O)Nc2ccc(Oc3cc4cnn(C)c4cc3-c3cn[nH]c3)c(F)c2)c(=O)n1-c1ccc(F)cc1	none (no result: p53null 39C tox, p53null 32C kill)
N#C/C(=C\c1ccc(O)c(O)c1)C(=O)Nc1ccccc1	FH mod 14µM (no result: p53null 39C tox, p53null 32C kill)
COc1ccc(S(=O)(=O)Nc2cccc(-c3ccc(N4CCCCCC4)nn3)c2)cc1F	none (no result: FH mod)
C=C1C(=O)O[C@@H]2C[C@]3(C)[C@@H](CCC(C)O)[C@@H]3C[C@H]12 (stereo partly specified)	none (no result: p53null 39C tox, p53null 32C kill)
Cc1ccccc1Cn1nnc2c(=O)[nH]c(C3CCCN(C(=O)c4ccc(C(C)(C)C)cc4)C3)nc21 (stereo unspecified)	p53null 39C tox inconclusive, FH mod inconclusive
OCCn1cc(-c2ccc3c(c2)CC/C3=N\O)c(-c2ccncc2)n1	none (no result: p53null 39C tox, p53null 32C kill)
CCCNC(=O)c1ccc2c(c1)sc1nc(-c3ccc(C)cc3)cn12	none
COc1cc2c(cc1O)[C@H](c1ccc(O[C@@H]3O[C@H](CO)[C@@H](O)[C@H](O)[C@H]3O)c(OC)c1)[C@@H](CO)[C@](O)(CO)C2	none (no result: p53null 39C tox, p53null 32C kill)
COc1cccc(-c2nc(SCC(=O)Nc3ccc4c(c3)OCCO4)c(-c3ccccc3)[nH]2)c1	p53null 39C tox inconclusive, FH mod 40µM
COc1ccc(CNC(=O)c2cc3c(-c4ccc(Cl)cc4)nn(C)c3s2)cc1	FH mod inconclusive
CCOc1cc(CNC(=O)CSc2n[nH]c(-c3ccccc3)n2)cc(OCC)c1OCC	none
O=c1sn(-c2cccc3ccccc23)c(=O)n1Cc1ccccc1	none (no result: p53null 39C tox, p53null 32C kill)
CN(c1ccccc1)C(CNS(=O)(=O)c1ccccc1)c1ccccc1 (stereo unspecified)	p53null 39C tox inconclusive, FH mod inconclusive
O=C(O)C1=NC(C(=O)O)CC(C=CN2c3cc(O)c(OC4OC(CO)C(O)C(O)C4O)cc3CC2C(=O)O)=C1 (stereo unspecified)	none (no result: p53null 39C tox, p53null 32C kill)
Oc1ccccc1-c1nc(/C=C/c2ccccc2Cl)no1	p53null 39C tox 10µM, p53null 32C kill 10µM
C=Cc1cc(O)cc2nc(-c3ccc(O)c(F)c3)oc12	none (no result: p53null 39C tox, p53null 32C kill)
COc1ccc(-c2cc(=O)c3c(O)cc(O)cc3o2)cc1O	FH mod 24µM (no result: p53null 39C tox, p53null 32C kill)
Cc1ccc(N(C)C(CNS(=O)(=O)c2ccccc2)c2ccccc2)cc1 (stereo unspecified)	p53null 39C tox 14µM, FH mod inconclusive
COc1ccc(NC(=O)c2ccc(-c3ccc(-c4nnc(C)o4)cc3C)cc2)cc1N1CCN(C)CC1	none (no result: p53null 39C tox, p53null 32C kill)
C[C@@H]1CC[C@]2(C)C(C[C@@H](O)[C@H](O)[C@]23CO3)[C@@]1(C)CCc1ccoc1 (stereo partly specified)	none (no result: p53null 39C tox, p53null 32C kill)
C=C[C@@H]1CN2CCC1C[C@H]2[C@H](O)c1ccnc2ccc(OC)cc12 (stereo partly specified)	none (no result: p53null 39C tox, p53null 32C kill)
CCOc1ccc(C(=O)Nc2ccc3nc(Nc4cccc(C(F)(F)F)c4)cc(C)c3c2)cc1OCC	none
Cc1ccc(C(C)C)c(OCC(=O)Nc2cc(-c3nc4ccccc4[nH]3)ccc2C)c1	p53null 39C tox 7.9µM, p53null 32C kill inconclusive
COC(=N)c1nc2ccc3ncnc(Nc4ccc(F)cc4Br)c3c2s1	none (no result: p53null 39C tox, p53null 32C kill)
CC(C)Oc1ccc(C(=O)NC(CNC(=O)CN(C)C)Cc2ccc(-c3cn4cccc(C(C)O)c4n3)cc2)cc1Cl (stereo unspecified)	none (no result: p53null 39C tox, p53null 32C kill)
N#CC(CCCN1CCC(O)(c2ccc(Cl)cc2)CC1)(c1ccccc1)c1ccccc1	none (no result: p53null 39C tox, p53null 32C kill)
COc1ccc(-c2cccc(NS(=O)(=O)c3ccc(NC(C)=O)cc3)c2)nn1	none
CCCC/C=C\CCCCCc1cc(=O)c2ccccc2n1C	none (no result: p53null 39C tox, p53null 32C kill)
OC[C@H]1O[C@@H](Oc2ccc(O)cc2)[C@H](O)[C@@H](O)[C@H]1O	none (no result: p53null 39C tox, p53null 32C kill)
CCCCCCn1c(/C=C/c2ccccc2)nc2ccccc21	p53null 39C tox 13µM
COc1ccccc1Nc1nn2c(=O)c3ccc(C(=O)NCc4cccs4)cc3nc2s1	p53null 39C tox inconclusive, p53null 32C kill 10µM
CC(C)N(C[C@H]1O[C@@H](n2cnc3c(N)ncnc32)[C@H](O)[C@@H]1O)C1CC(CCc2nc3ccc(C(C)(C)C)cc3[nH]2)C1 (stereo partly specified)	none (no result: p53null 39C tox, p53null 32C kill)
COc1cccc(CN(C(=O)c2oc3cc(C)ccc3c2C)C2CCS(=O)(=O)C2)c1 (stereo unspecified)	FH mod 32µM
O=C(/C=C/c1ccc(O)c(O)c1)O[C@H]1[C@H](OC2CCCCC2O)O[C@H](CO)[C@@H](O)[C@@H]1O (stereo partly specified)	none (no result: p53null 39C tox, p53null 32C kill)
CC(C)(C)OC(=O)N1CCC(c2c(C(=O)NCCN3CCC(Cc4ccccc4)CC3)cnn2-c2ccc(F)cc2)CC1	p53null 39C tox 25µM, p53null 32C kill inconclusive
COc1cc(/C=C/CO)cc(OC)c1O[C@@H]1O[C@H](CO[C@@H]2O[C@H](CO)[C@@H](O)[C@H](O)[C@H]2O)[C@@H](O)[C@H](O)[C@H]1O	none (no result: p53null 39C tox, p53null 32C kill)
COc1ccccc1N1CCN(Cc2cc(COC(C)C)c3cccnc3c2O)CC1	p53null 39C tox 1.6µM, p53null 32C kill 16µM, FH mod inconclusive
CC1CCN(S(=O)(=O)c2ccc3nc(Nc4cccc(C(F)(F)F)c4)ccc3c2)CC1	p53null 39C tox 11µM, FH mod inconclusive
CC(=O)Nc1ccc(S(=O)(=O)Nc2cccc(-c3ccc(N4CCC(C)CC4)nn3)c2)cc1	p53null 39C tox 3.2µM, p53null 32C kill 4µM (no result: FH mod)
O=C(NCCc1ccccc1Cl)c1ccc(Cn2c(=O)c3cccn3c3cccnc32)cc1	p53null 39C tox 10µM, p53null 32C kill inconclusive
Oc1ccc(CN2CCN(c3ccccc3)CC2)c2cccnc12	none (no result: FH mod)
CNC(=O)c1c(I)c(NC(C)=O)c(I)c(C(=O)O)c1I	none (no result: p53null 39C tox, p53null 32C kill)
CCOc1cc(CNCCc2ccccc2)ccc1OCC(=O)NC(C)(C)C	p53null 39C tox 16µM (no result: FH mod)
COc1ccc(Br)cc1S(=O)(=O)NC(=O)/C=C/c1ccccc1Cc1ccc2ccccc2c1	FH mod 20µM (no result: p53null 39C tox, p53null 32C kill)
COCCc1ccccn1	none (no result: p53null 39C tox, p53null 32C kill)
COc1ccc(C(=O)Nc2nc3ccc(S(C)(=O)=O)cc3s2)cc1	none (no result: FH mod)
CC(C)Cn1c(/C=C/c2ccccc2)nc2ccccc21	none (no result: p53null 32C kill, FH mod)
OC1COC(OCC2OC(OCCc3ccccc3)C(O)C(O)C2O)C(O)C1O (stereo unspecified)	none (no result: p53null 39C tox, p53null 32C kill)
CCOC(=O)c1ccc(Nc2nc(C(=O)OCC)nc3ccccc23)cc1	none
Cc1ccc(NC(=O)CSc2nnc3[nH]c(=O)cc(-c4ccccc4)n23)cc1Cl	p53null 39C tox inconclusive, p53null 32C kill 4µM
CCn1c(=O)c(C(=O)Nc2ccc(C(C)=O)cc2)nc2ccccc21	p53null 39C tox 10µM, p53null 32C kill 10µM
CO[C@@H](C)Cn1c(=O)n(C)c2cnc3ccc(-c4cncc(C(C)(C)O)c4)cc3c21	none (no result: p53null 39C tox, p53null 32C kill)

Source: PubChem BioAssay (National Center for Advancing Translational Sciences (NCATS))
